Shiga inhibitor – A qHTS for Small Molecule Inhibitors of Shiga Toxin; Vero cells, Shiga toxin protein synthesis inhibition reporter; 290,000 compounds, 9.2% hits; inhibition, % at 38.7 µM; in the data active = inhibition mostly above about 28%, no sharp cut-off; inactive = mostly below about 43%; note: 0% is about no effect
Lassa entry inh – qHTS for Inhibitors of binding or entry into cells for Lassa Virus; AID 540256, 2011; 300,000 compounds, 1.2% hits; Lassa virus pseudotype entry inhibition, cell reporter; Potency, µM (top dose mostly 37.9 µM), for the others: at the highest dose activity change, negative = inhibition, most hits filed as inhibitors; calls by dose curve; tested in HEK293 cells; note: potency is the fitted concentration of half-maximal effect; % is set by controls: 0 for no effect and ±100 for the full control effect; nearly all actives have a fitted effect of over 50% in size
MARV entry inh – qHTS for inhibitors of binding or entry into cells for Marburg Virus; Potency, µM (titrated, usually from 37.8 µM), inactives show at the top dose activity change, negative = inhibition, actives largely listed as inhibitors; Marburg virus pseudotyped entry inhibition, cell reporter; AID 540276, 2011; 300,000 compounds, 1.8% hits; calls by dose curve; tested in HEK293 cells; note: potency is the fitted concentration of half-maximal effect; % is set by controls: 0 for no effect and ±100 for the full control effect
Cycloheximide cs – Cycloheximide Counterscreen for Small Molecule Inhibitors of Shiga Toxin | max response, % | 300,000 compounds, 12% hits | AID 2314, 2010 | cell reporter, cycloheximide protein synthesis inhibition counterscreen; in the data active = max response mostly above about 13%, no sharp cut-off; inactive = mostly below about 14%; note: read at 38.3 µM for the half of the compounds with a filed dose; 0% is about no effect
* marks the source's active call; other numbers are inactive results; [ ] = remark or other dose. The list is not random: actives were taken first. Their share in the collection is about 12%.

What do the screens show for `CCOC(=O)c1cccc(NC(=O)c2nn(-c3ccc(OC)cc3)c(=O)c3c2c2ccccc2n3C)c1`?
Lassa entry inh: inconclusive; MARV entry inh: -3.2%[46.1 µM]

How did O=C(c1ccc2c(c1)OCO2)N1CCc2ccccc21 do in these assays?
Shiga inhibitor: 58.7*; Lassa entry inh: 11.9%; MARV entry inh: inconclusive; Cycloheximide cs: 29.2

Results for CCOC(=O)c1sc(=NC(=O)/C=C/c2ccccc2)n(C)c1C ?
Shiga inhibitor: 67.6*; Lassa entry inh: inconclusive; MARV entry inh: inconclusive; Cycloheximide cs: 38.0*

Results for CCCCOc1ccc(N2C(N)=NC(N)=NC23CCCCC3)cc1 ?
Shiga inhibitor: 7.6; Cycloheximide cs: -1.6

What do the screens show for `O=C(COc1cccc(NC(=O)c2cccs2)c1)c1ccc(F)cc1`?
Shiga inhibitor: active; Lassa entry inh: inconclusive; MARV entry inh: inconclusive; Cycloheximide cs: 12.5

What do the screens show for `Cc1ccc(CN(C(=O)COc2ccc(Br)cc2)C2CCS(=O)(=O)C2)o1` (stereo unspecified)?
Shiga inhibitor: -8.9; Cycloheximide cs: -3.3

Results for COc1ccc(NC(=O)C2CCN(C(=O)[C@@H]3Cc4ccccc4CN3C(=O)OC(C)(C)C)CC2)cc1 ?
Shiga inhibitor: 21.2; Cycloheximide cs: -2.9

Results for Cc1ccc(-c2noc(CCC(=O)N3CCCC3)n2)cc1 ?
Shiga inhibitor: 45.5*; Lassa entry inh: 5.1%; MARV entry inh: 23.4%; Cycloheximide cs: 27.3*

Results for Cn1cc(CN2CCCC(CNC(=O)c3ccc4c(c3)OCO4)C2)c2ccccc21 (stereo unspecified) ?
Shiga inhibitor: -16.5; Lassa entry inh: 17.6%[46.1 µM]; MARV entry inh: 7.94µM*; Cycloheximide cs: 1.7

How did O=C(Nc1ccc2c(c1)OCO2)C1CC(=O)N(c2ccccc2)C1 (stereo unspecified) do in these assays?
Shiga inhibitor: -5.3; Lassa entry inh: 14.2%[46.1 µM]; MARV entry inh: inconclusive; Cycloheximide cs: -1.3

Results for O=C(Nc1ccc(/C=C/c2nc3ccccc3o2)cc1)c1c(F)cccc1F ?
Shiga inhibitor: active; Lassa entry inh: inconclusive; MARV entry inh: inconclusive; Cycloheximide cs: 28.4*

What do the screens show for `Cc1cc(C(=O)CCl)c(C)n1-c1cccc([N+](=O)[O-])c1`?
Shiga inhibitor: -5.8; Lassa entry inh: inconclusive; MARV entry inh: 10µM*; Cycloheximide cs: -1.3

How did COC(=O)/C(=C\Nc1ccc(Cl)cc1Cl)NC(=O)c1ccc(Cl)cc1Cl do in these assays?
Shiga inhibitor: 80.2*; Lassa entry inh: 13.4%; MARV entry inh: -8.2%; Cycloheximide cs: 19.3*

What do the screens show for `CN(C)c1ccc(NC(=O)Nc2csc3ccccc23)cc1`?
Shiga inhibitor: 75.8*; Lassa entry inh: -29.0%[46.1 µM]; MARV entry inh: inconclusive; Cycloheximide cs: 44.2*

Results for COc1ccccc1CCNC(=O)Nc1cccc([N+](=O)[O-])c1 ?
Shiga inhibitor: 15.1; Lassa entry inh: -10.4%[46.1 µM]; MARV entry inh: inconclusive; Cycloheximide cs: 11.4

What do the screens show for `O=C1CCC(C(=O)N2CCCCO2)CN1CCc1ccccc1` (stereo unspecified)?
Shiga inhibitor: 81.4*; Cycloheximide cs: 41.6*

Results for Cc1cc(C)cc(NC(=S)NCc2cccn2C)c1 ?
Shiga inhibitor: -5.0; Lassa entry inh: -20.7%; MARV entry inh: 8.1%; Cycloheximide cs: -3.1

Results for COc1ccc(S(=O)(=O)Nc2cccc(-c3ccc(N4CCCCCC4)nn3)c2)cc1OC ?
Shiga inhibitor: 40.5*; Lassa entry inh: -17.0%[46.1 µM]; Cycloheximide cs: 35.5*

What do the screens show for `O=C(Nc1nc(-c2cccs2)cs1)c1ccco1`?
Shiga inhibitor: 90.6*; Lassa entry inh: -4.9%; MARV entry inh: inconclusive; Cycloheximide cs: 37.4*

What do the screens show for `CCOc1ccccc1C(=O)N1CCN(CCc2ccccn2)CC1`?
Lassa entry inh: -1.1%[46.1 µM]; MARV entry inh: -9.7%[46.1 µM]

How did C/C(N)=C(/C#N)C(=O)CSc1ccccc1F do in these assays?
Shiga inhibitor: 94.0*; Lassa entry inh: 12.5%; MARV entry inh: inconclusive; Cycloheximide cs: 34.5*

How did CCC(=O)N1CCN(c2ccc(NC(=S)NC(=O)c3cc4ccccc4o3)cc2)CC1 do in these assays?
Shiga inhibitor: 21.4; Lassa entry inh: -13.7%; MARV entry inh: 3.5%; Cycloheximide cs: 24.9

Results for O=C(Nc1ccc(F)cc1)Nc1csc2ccccc12 ?
Shiga inhibitor: 96.6*; Lassa entry inh: inconclusive; MARV entry inh: inconclusive; Cycloheximide cs: 20.8*

Results for O=C(NC(=S)NCC1CCCO1)c1ccccc1F (stereo unspecified) ?
Shiga inhibitor: 43.4; Cycloheximide cs: 25.8*

What do the screens show for `CC1=CC=CN2C[C@H](O)CN=C12`?
MARV entry inh: 12.2%

Results for O=C(O)C1C2C=CC(C2)C1C(=O)NCc1ccc(Cl)c(Cl)c1 (stereo unspecified) ?
Shiga inhibitor: -10.5; Lassa entry inh: 5.5%; MARV entry inh: -4.2%; Cycloheximide cs: 1.1

Results for COc1ccc(-c2cc3nc(C)c(CCC(=O)N4CCN(c5cc(C)ccc5C)CC4)c(C)n3n2)c(OC)c1 ?
Lassa entry inh: 12.7%[46.1 µM]; MARV entry inh: -1.5%[46.1 µM]

How did CCCSc1nnc(NC(=O)Nc2ccc(F)cc2)s1 do in these assays?
Shiga inhibitor: 29.1; Lassa entry inh: inconclusive; MARV entry inh: inconclusive; Cycloheximide cs: 31.8*

How did COC(=O)CC=C[C@H](C)[C@@H](OCc1ccccc1Br)C(C)C do in these assays?
Lassa entry inh: inconclusive; MARV entry inh: 14.1%[14.2 µM]

How did Cc1cccc(NC(=S)c2nc3ccccc3s2)c1 do in these assays?
Shiga inhibitor: 86.4*; Lassa entry inh: inconclusive; MARV entry inh: -13.4%; Cycloheximide cs: 27.8*

How did CCOC(=O)c1cccnc1SCC(=O)Nc1ccc(C)cc1 do in these assays?
Shiga inhibitor: 48.0; Lassa entry inh: 23.8%; MARV entry inh: 4.6%[46.1 µM]; Cycloheximide cs: 21.9*

What do the screens show for `CCOC(=O)/C(=N\O)C1=NC(C)(C)Cc2ccccc21`?
Shiga inhibitor: -5.2; Lassa entry inh: 0.3%; MARV entry inh: inconclusive; Cycloheximide cs: -1.0

How did O=C(NCCc1ccc(Cl)cc1)c1cccs1 do in these assays?
Shiga inhibitor: 133.6*; Lassa entry inh: -10.6%; MARV entry inh: inconclusive; Cycloheximide cs: 42.5*

What do the screens show for `CC1SCC(NC(=O)c2cccc(Cl)c2)CS1` (stereo unspecified)?
Shiga inhibitor: 45.6; Lassa entry inh: -0.6%; MARV entry inh: -1.2%[46.1 µM]; Cycloheximide cs: 19.6

Results for CC(=O)N1CCN(c2ccc(NC(=O)c3cccc(C)c3)cc2)CC1 ?
Lassa entry inh: 0.9%; MARV entry inh: 4.9%; Cycloheximide cs: 12.8*

Results for CC(=O)c1c(C)[nH]c(C(=O)NC2CCCCC2)c1C ?
Shiga inhibitor: 16.0; Lassa entry inh: inconclusive; MARV entry inh: 16.3%; Cycloheximide cs: 16.0*

Results for CC(Cc1ccccn1)NC(=O)CCc1nnc(C2CCCCC2)o1 (stereo unspecified) ?
Shiga inhibitor: 14.9; Lassa entry inh: 12.7%; MARV entry inh: 2.0%[46.1 µM]; Cycloheximide cs: 10.7*

Results for COc1ccc(Cl)cc1C(=O)Nc1nc2ccccc2[nH]1 ?
Shiga inhibitor: 3.8; Lassa entry inh: inconclusive; MARV entry inh: inconclusive; Cycloheximide cs: -1.2

Results for Cc1ccc(CN2CCNC(=O)C2CC(=O)NCCCn2ncc3ccccc32)o1 (stereo unspecified) ?
Shiga inhibitor: -8.9; Lassa entry inh: 17.3%[46.1 µM]; MARV entry inh: 1.0%[46.1 µM]; Cycloheximide cs: -2.2

How did COc1ccc2[nH]c(C)c(CCNCc3cc(OC)c(OC)c(OC)c3)c2c1 do in these assays?
Shiga inhibitor: -6.7; Lassa entry inh: -27.9%; MARV entry inh: -29.7%[46.1 µM]; Cycloheximide cs: 6.8
